# CYP2C19 activ: human CYP2C19 activators, primary screen, biochemical, luminescence; activation factor at 5 µM; recombinant CYP2C19, luciferin-H EGE luminescence; hits give high values; 0 = fully inhibited enzyme, 1 = untreated enzyme; AID 1025, 2008; Cytochrome P450 2C19 (Homo sapiens), P33261; 96,000 tested, under 10 active;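 active means activation factor of at least 2 at 5 µM in the primary screen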;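 further: 0 = wells with 2.5 mM tranylcypromine and 1 = vehicle-only wells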
# Target sequence (P33261 whole entry, looked up): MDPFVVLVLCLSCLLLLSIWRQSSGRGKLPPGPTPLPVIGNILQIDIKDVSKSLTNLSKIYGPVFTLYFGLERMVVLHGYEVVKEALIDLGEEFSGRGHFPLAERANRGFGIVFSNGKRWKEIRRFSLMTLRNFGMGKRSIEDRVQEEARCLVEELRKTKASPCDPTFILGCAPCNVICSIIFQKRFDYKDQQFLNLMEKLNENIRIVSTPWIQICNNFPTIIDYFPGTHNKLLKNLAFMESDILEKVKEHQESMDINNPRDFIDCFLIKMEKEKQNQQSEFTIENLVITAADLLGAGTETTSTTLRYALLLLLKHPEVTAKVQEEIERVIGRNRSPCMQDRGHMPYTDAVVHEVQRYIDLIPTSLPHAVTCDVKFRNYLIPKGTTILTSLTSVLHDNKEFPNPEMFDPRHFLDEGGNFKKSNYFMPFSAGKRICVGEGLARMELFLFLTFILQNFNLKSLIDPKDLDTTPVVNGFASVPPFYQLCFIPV
# CYP2C19 inhib: blockers of cytochrome P450 2C19 activity – biochemical, luminescence, ADME assay, primary screen; CYP2C19 Supersomes, luciferin-H EGE luminescence, 30 min; inhibition, % at 5 µM; hit rate 21% among 96,000; AID 778, 2007;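 active means CYP2C19 inhibition above a set limit at 5 µM in the primary screen, cut at about 50% in these data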;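 further: plate controls were negative control wells for no effect and 2.5 mM tranylcypromine positive control for full effect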
# E-sel TNF inh: E-selectin induction blockers in HUVEC – imaging, immunofluorescence, high content, primary screen. HUVEC TNFa-induced E-selectin immunofluorescence. inhibition, % at 2 µM. hit rate 0.71% among 120,000. AID 1246, 2008;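 active means inhibition above the batch mean plus 3 SD, and confirmed as a hit on visual image review, cut at about 43% in these data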;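 further: 0% = TNF-stimulated DMSO wells and 100% = unstimulated control wells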
# CYP2C9 inhib: blockers of cytochrome P450 2C9 activity – biochemical, luminescence, ADME assay, primary screen | P11712 | hit rate 20% among 96,000 | inhibition, % at 5 µM | CYP2C9 Supersomes, luciferin-H conversion;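 active means blocking of liver enzyme CYP2C9 beyond about 50% at 5 µM, limit read from the data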
# F-actin modifier: modifiers of F-actin cytoskeleton organization, primary screen, imaging, HUVEC, phalloidin staining, high-content imaging | inhibition, % at 2 µM | HUVEC TNFa F-actin phalloidin imaging | AID 836, 2007 | hit rate 0.18% among 91,000;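 active means inhibition above the batch mean plus 3 SD and confirmed as a hit by visual image inspection, cut at about 30% in these data, passing the limit was not always enough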
# CYP2C9 act: human CYP2C9 activators, primary screen, biochemical, luminescence | Cytochrome P450 2C9 (Homo sapiens), P11712 | recombinant CYP2C9, luciferin-H conversion; hits give high values; factor 1 = untreated enzyme, 0 = blocked | activation factor at 5 µM | hit rate 1.4% among 96,000;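 active means activation factor of 2 or more for CYP2C9 at a 5 µM dose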;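 further: 0 = sulfaphenazole-blocked wells and 1 = vehicle-only wells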
# Numbers without * were called inactive; / = no result given. The list is not random: actives were taken first. Their share in the collection is about 22%.
SMILES,CYP2C19 activ,CYP2C19 inhib,E-sel TNF inh,CYP2C9 inhib,F-actin modifier,CYP2C9 act
Cc1ccccc1OCCNC(=S)Nc1ccccc1,0.3,70*,-24,9,12,0.9
COc1ccc(-c2nc(C(N)=O)c3[nH]c(=O)n(-c4cccc(C)c4)c3n2)c(OC)c1,1.1,-7,-22,18,/,0.8
CC(/C=N/NC(=O)c1cccs1)=C\c1ccccc1,/,/,7,/,/,/
Cc1cc(N2CCC(C)CC2)nc(NCc2ccccc2)n1,/,/,-16,/,/,/
O=C(CSc1nnc(CNC(=O)c2c(F)cccc2Cl)o1)Nc1ccc2c(c1)OCCO2,0.8,16,8,40,-10,0.6
CC(C)n1c(/N=C/c2c[nH]c3ccccc23)nc2ccccc21,1,-3,4,25,2,0.7
COC(=O)c1ccccc1NC(=O)C1CCN(S(=O)(=O)c2cc(C)ccc2OC)CC1,0.1,86*,-5,88*,-24,0.1
O=C(c1ccc(CS(=O)(=O)c2ccccc2)o1)N1CCOCC1,0.8,18,/,23,13,0.8
O=C(CSc1nc2cc(Cl)ccc2s1)c1cc2ccccc2o1,1.1,-7,5,6,2,0.9
Cc1ccccc1Cn1c(-c2cncs2)nc2ccccc21,0.2,76*,-28,39,59,0.6
c1ccc(SCc2nc(-c3ccccn3)no2)cc1,0.2,76*,-23,45,14,0.6
O=C(Cn1[nH]c(=O)c2ccccc2c1=O)NCc1cccnc1,0.9,11,/,63*,6,0.4
CC(=O)Nc1cccc(N/C=C(\C=O)c2nc3ccccc3o2)c1,/,/,11,/,/,/
C#CCOC(=O)C(NC(=O)c1ccccc1)=C1CCCCC1,0.6,39,16,68*,14,0.3
Cc1cccc2cc(C#N)c(NCCNC(=S)NCCCN3CCOCC3)nc12,0.9,6,22,71*,14,0.3
CN(C(=O)COC(=O)C1c2ccccc2Oc2ccccc21)C1CCS(=O)(=O)C1 (stereo not drawn),0.9,8,/,-6,-5,1.1
O=C(CSc1nc2ccccc2o1)Nc1nncs1,0.7,33,/,55*,4,0.4
CCOC(=O)C1=C(C)Nc2ccccc2N=C1NC(=O)c1cccc(S(=O)(=O)N(C)C)c1,0.7,27,6,93*,-31,0.1
O=c1c2ccccc2nc(-c2ccco2)n1Cc1ccccc1,0.7,30,5,23,18,0.8
Cc1cc(-c2nnc3sc(C4CCCCC4)nn23)n[nH]1,0.3,73*,-11,2,-23,1
COc1ccc(-c2cc(C3CCN(c4ccc(C(C)=O)cc4[N+](=O)[O-])CC3)[nH]n2)cc1,0.2,84*,-11,65*,/,0.3
Cn1nc(-c2ccc(Cl)cc2)c2cc(C(=O)N3CCN(c4ccccc4)CC3)sc21,0.6,38,/,84*,-5,0.2
COc1ccc(C2C(C#N)=C(SC)NC3=C2C(=O)CC(C)(C)C3)cc1 (stereo not drawn),0.5,50,-24,73*,/,0.3
O=C1c2ccccc2NC(c2ccccn2)N1c1ccc(Cl)cc1 (stereo not drawn),0.5,48,-19,63*,-8,0.4
C=CCn1c(SC)nc2sc3c(c2c1=O)CCc1ccccc1-3,/,/,28,/,/,/
SMILES,CYP2C19 activ,CYP2C19 inhib,E-sel TNF inh,CYP2C9 inhib,F-actin modifier,CYP2C9 act
O=C(Cc1c[nH]c2ccccc12)NCc1ccc2c(c1)OCO2,0.1,94*,13,53*,-52,0.5
COc1ccc2[nH]c(=O)c(CN(Cc3ccco3)Cc3nnnn3Cc3ccccc3)cc2c1,0.9,12,11,-4,-9,1
Cc1nn(CC(O)COc2ccc3c(c2)CCC3)c(C)c1Br (stereo not drawn),0.8,24,-4,-1,31,1
CSc1ccccc1N=CC1=C(O)CC(C)(C)CC1=O,/,/,-11,/,6,/
Cc1ccc([N+](=O)[O-])cc1NC(=S)NC(=O)CC(C)(C)C,0.7,27,-35,85*,-22,0.2
C=CCn1c(=O)c2ccccc2n2c(SCC(N)=O)nnc12,1.1,-11,/,-10,-9,1.1
O=c1c2ccccc2c(C=NCCCN2CCOCC2)c(O)n1Cc1ccccc1,0.4,65*,-21,71*,17,0.3
CCCC(=O)NCCc1ccc(F)cc1,0.7,30,-13,9,1,0.9
COc1ccc(OC)c(NC(=O)CSC2=NCCS2)c1,0.6,42,-22,5,38,0.9
CCCCCC(=O)Nc1nc2ccccc2[nH]1,/,/,-29,/,6,/
Cc1ccc(-c2nnn(CC(=O)Nc3cccc4cccnc34)n2)o1,0.7,33,37,39,-13,0.6
CCOc1cc(-c2nc3ccccn3c2NCC2CCCO2)ccc1O (stereo not drawn),0.6,37,-4,75*,26,0.2
CCOC(=O)N1CCC(c2cc(=O)n3[nH]cc(C(=O)OC)c3n2)CC1,1.1,-10,/,62*,-6,0.4
CCCOc1ccc(N2C(=O)CC(N(Cc3ccc(S(N)(=O)=O)cc3)C(=O)CC)C2=O)cc1 (stereo not drawn),0.9,9,-18,3,-2,1
O=C(Nc1cccc(F)c1)C1CC(=O)N(c2ccc(Cl)cc2)C1 (stereo not drawn),0.1,88*,11,71*,11,0.3
CCOC(=O)CNc1c(-c2ccc(Cl)cc2)nc2cnccn12,0.1,89*,/,74*,/,0.3
CCOC(=O)c1sc2nc(NC(=O)C3CCCCC3)sc2c1C,1,-4,/,8,11,0.9
O=C(CSc1ccc(Cl)cc1)NCC1CCCO1 (stereo not drawn),0.6,37,8,22,-2,0.8
CCOC(=O)c1ccccc1Oc1c(F)c(F)nc(NCCO)c1F,0.4,62*,-20,51*,-14,0.5
OC(COc1c(F)cc(Br)cc1F)CN1CCN(c2ccc(F)cc2)CC1 (stereo not drawn),0.8,20,-1,19,-15,0.8
CCOC(=O)C1=C(C)NC2=C(C1c1ccc([N+](=O)[O-])cc1)S(=O)(=O)c1ccccc12 (stereo not drawn),0.9,6,-24,62*,-6,0.4
O=C(CSc1nc(-c2ccccc2)cs1)N1CCN(C(=O)c2ccco2)CC1,0.4,62*,9,-16,/,1.2
COc1ccc2c(c1)CC/C2=N\OC(=O)c1ccccc1C,/,/,13,/,/,/
Cc1noc(C)c1S(=O)(=O)N1CCN(c2ccccc2)CC1,0.2,80*,/,69*,9,0.3
Cc1ccc(-c2nc3cccnc3o2)cc1NC(=O)COc1ccc(C(C)(C)C)cc1,0.7,33,10,55*,/,0.4
SMILES,CYP2C19 activ,CYP2C19 inhib,E-sel TNF inh,CYP2C9 inhib,F-actin modifier,CYP2C9 act
COc1cccc(C2CC(c3ccc(C(C)C)cc3)n3nc(N)nc3N2)c1 (stereo not drawn),1.1,-8,/,-8,1,1.1
COc1ccccc1CN(Cc1cc2cc(C)ccc2[nH]c1=O)Cc1nnnn1Cc1ccco1,0,99*,-35,98*,-5,0
CCC(Oc1ccccc1)C(=O)Nc1nc2ccccc2[nH]1 (stereo not drawn),0.7,32,-7,52*,-4,0.5
Cc1ccccc1N=C1N=C(N)c2ccccc21,/,/,-6,/,/,/
COCC(C)n1c(SCC(=O)NNC(=O)c2ccc(F)cc2)nc2ccccc2c1=O (stereo not drawn),/,/,17,/,/,/
Cc1cc([N+](=O)[O-])ccc1NC(=S)NC(=O)Cc1ccccc1,0.8,17,/,4,8,1
